In the library only some 1% were active in any assay of this set; here they are far more common.
E-sel TNF inh: blocks E-selectin expression induced by TNF alpha | HUVEC TNFa-induced E-selectin immunofluorescence, high content | inhibition, % at 2 µM | 0.71% of 120,000 active | AID 1246;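 active means inhibition above the batch mean plus 3 SD, and confirmed as a hit on visual image review, cut at about 43% in these data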;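 further: 0% = TNF-stimulated DMSO wells and 100% = unstimulated control wells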
cytoskel mod: alters cytoskeleton assembly in HUVEC cells; HUVEC TNFa F-actin phalloidin imaging, high content; inhibition, % at 2 µM; 0.18% of 91,000 active;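 active means inhibition above the batch mean plus 3 SD and confirmed as a hit by visual image inspection, cut at about 30% in these data, passing the limit was not always enough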
VCAM1 TNFa inh: reduces TNF alpha induced VCAM1 expression in HUVEC; HUVEC TNFa-induced VCAM-1 immunofluorescence, high-content imaging; inhibition, % at 2 µM; 0.48% of 95,000 active;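 active means inhibition above the batch mean plus 3 SD, with images confirmed as a hit by eye, cut at about 37% in these data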;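 further: 0% = TNF-stimulated DMSO wells and 100% = unstimulated control wells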
TNFa cytotox: toxic to HUVEC cells under TNF alpha stimulation | HUVEC TNFalpha-stimulated, Hoechst cell count, imaging | cell count reduction, % at 2 µM | 0.17% of 93,000 active;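 active means cell count reduction exceeding the screen mean by over 5 SD, scaled to untreated wells per plate, cut at about 78% in these data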;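 further: cells counted after 24 h of TNF alpha exposure following the 1 h pretreatment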
Numbers without * were called inactive; x = not tested or not shown.

SMILES	E-sel TNF inh	cytoskel mod	VCAM1 TNFa inh	TNFa cytotox
N=C1C(c2nc3ccccc3s2)=C(O)CN1Cc1ccco1	x	-8	96*	-5
O=C(COC(=O)c1ccccc1Oc1ccccc1)NCc1ccco1	-30	x	x	x
COC(=O)C(CCSC)NC(=O)CNS(=O)(=O)c1ccc(Br)cc1 (configuration not stated)	-22	-1	-8	29
C=CCn1c(CSCc2ccc(C)cc2)nnc1SCC(=O)NCc1ccccc1	-9	6	2	-12
Cc1ccc(C(=O)c2cc([N+](=O)[O-])ccc2N2CCOCC2)c(C)c1	10	-41	79*	54
COc1ccc2c(=O)c(-c3cnn(-c4ccccc4)c3)c(C)oc2c1	-40	-16	3	-6
COCCCNC(=O)CN1C(=O)c2ccccc2C1=O	66*	11	-22	-20
CC(C)(C)c1csc(NC(=O)Cn2c(=O)oc3ccccc32)n1	7	-3	7	-7
Cc1c(NS(=O)(=O)c2cccs2)c(=O)n(-c2ccccc2)n1C	13	36	11	-12
O=C(Cc1ccccc1)NCCC1=CCCCC1	-5	x	x	x
OCCCCNc1cccc2ccccc12	x	10	43*	-20
CC1=CC(C)(C)N(S(=O)(=O)c2ccc(C)cc2)c2cc(C)ccc21	16	4	38*	58
COc1cccc(C(=O)NC2CCN(CC(=O)Nc3nccs3)CC2)c1	5	-7	-3	18
O=C(O)CN1C(=O)C2(OCCCO2)c2ccccc21	-2	-8	9	5
Brc1ccc(C2=Nn3c(nnc3-c3cccnc3)SC2)s1	5	0	2	-30
COC(=O)c1c(NC(=O)c2ccc(S(=O)(=O)N3CCOCC3)cc2)sc2c1CCN(C)C2	17	-20	54*	7
N#CCSc1nnc(-c2ccc(S(=O)(=O)N3CCOCC3)cc2)n1CC1CCCO1 (configuration not stated)	9	1	-2	-21
O=C(CCN1C(=O)C2CC=CCC2C1=O)N1CCN(c2ccccn2)CC1 (configuration not stated)	1	-14	31	29
S=C(NCc1cccs1)Nc1cccc(Cl)c1Cl	81*	x	x	x
Cc1ccc(CNC(=O)C2CCN(S(=O)(=O)c3c(C)noc3/C=C/c3ccco3)CC2)cc1	57*	-14	-14	42
CCN(CC)c1ccc(N2C(=O)/C(=C\c3cccs3)SC2=S)cc1	12	-7	12	-6
CCc1nnc(NC(=O)CCC(=O)N2CCN(C3CCCCC3)CC2)s1	18	-28	15	-6
Cc1cc(C(=O)N/N=C/c2ccco2)n[nH]1	-7	x	x	x
Cn1nc(C(F)(F)F)c2cc(C(=O)Nc3ccc(F)cc3F)sc21	x	-12	-7	-9
O=C(Nc1cccc(-c2cn3ccccc3n2)c1)c1cccc(Cl)c1	57*	26	-2	-25
SMILES	E-sel TNF inh	cytoskel mod	VCAM1 TNFa inh	TNFa cytotox
CCOC(=O)Cc1c(C)nc2c(-c3ccccc3)c[nH]n2c1=O	96*	x	x	x
CCC(=O)Nc1sc2c(c1C#N)CC(C)(C)NC2(C)C	x	-27	5	23
COc1cc(NC(=O)c2ccc(COCC(F)(F)F)o2)cc(OC)c1OC	16	6	50*	21
O=c1[nH]c2ccccc2n1Cc1ccccc1	7	1	6	-34
CCOC(=O)c1ccccc1NC(=O)c1ccccc1N(C)S(C)(=O)=O	-28	1	-26	x
Cc1ccc2nc(-c3ccc(NC(=O)CCN4C(=O)c5ccccc5C4=O)cc3)sc2c1	65*	x	x	x
COc1ccc(N2C(=O)CCC2(C#N)c2ccc(Br)cc2)cc1 (configuration not stated)	100*	-12	9	-9
O/N=C/c1ccc(OCC(O)COc2ccc(/C=N/O)cc2)cc1	4	-12	16	-17
COc1cc(/C=C/C(=O)N2CCCN(C(=O)/C=C/c3cc(OC)c(OC)c(OC)c3)CC2)cc(OC)c1OC	5	x	x	x
Cc1noc(C(=O)Nc2c(C)nn(Cc3ccccc3)c2C)c1Cl	-6	-2	17	-8
Cc1ccc2cc(C#N)c(N3CCCN(C(=O)C4CCCO4)CC3)nc2c1C (configuration not stated)	6	x	x	x
O=C(CCc1ccccc1)NCCC1=CCCCC1	75*	x	x	x
COc1cc(CNn2cnnc2)ccc1OCC(=O)NC(C)(C)C	-3	x	-8	-11
CSCCC(NC(=O)OCc1ccccc1)C(=O)O (configuration not stated)	-18	18	97*	-24
CCCN1CCc2[nH]c(=S)[nH]c(=O)c2C1	68*	x	x	x
Cc1ccc(/C([O-])=C(/C(=S)NCc2ccccc2)[n+]2cccc(CO)c2)cc1[N+](=O)[O-]	73*	x	x	x
O=Cc1cc2ccccc2nc1SCc1ccc(Cl)cc1	25	-41	66*	34
Oc1ccc(N=Nc2n[nH]c(-c3ccc(Cl)cc3)n2)cc1	-10	52*	11	-19
O=C(Nc1cc(=O)[nH]c2ncnn12)c1ccc(Cl)cc1Cl	62*	17	12	-9
C/C(=N\NC(=O)CN(c1ccccc1Br)S(C)(=O)=O)c1ccc2c(c1)OCCO2	66*	x	x	x
O=C(NCc1ccco1)c1ccc(CS(=O)(=O)Cc2ccc(Cl)cc2)o1	x	-10	93*	79*
COc1ccc(N2C(=O)CSC2c2cccs2)cc1 (configuration not stated)	-13	x	x	x
COc1ccc(Oc2nc(C)nc3c2oc2ccccc23)cc1	2	-11	-29	-14
CCOC(=O)c1[nH]c(C)c(C(=O)c2ccc(C)cc2)c1C	-16	18	48*	33
O=C(NCc1ccccc1)c1n[nH]nc1-c1ccccc1O	58*	x	x	x
SMILES	E-sel TNF inh	cytoskel mod	VCAM1 TNFa inh	TNFa cytotox
CCCCCOc1ccccc1C(=O)NCCC(=O)O	-12	-7	12	14
Cc1ccc(OCCCC(=O)Nc2ccc(N3CCOCC3)cc2)c(C)c1	-16	3	-4	6
CC(=O)N1CCN(Cc2nc3cc(NC(=O)c4ccccc4)ccc3n2C)CC1	5	-3	26	-6
CC(C)C(=O)Nc1ccc(-c2nc3cccnc3o2)cc1	84*	x	x	x
CCCn1c(=O)c2ccccc2n2c(SCC(=O)NCc3cccs3)nnc12	-7	79*	23	-22
O=C1c2ccccc2-c2ncnc3cccc1c23	65*	11	6	3
CC(/C=C/c1ccco1)=N\NC(=O)c1cc(C)[nH]n1	100*	61*	3	-18
CC(C)C(=O)N(c1ccc(F)cc1)C1C=CS(=O)(=O)C1 (configuration not stated)	82*	10	-10	-18
O=C(Nc1nnc(SCc2ccccc2)s1)c1cccc([N+](=O)[O-])c1	64*	x	x	x
CC(=O)Nc1nc(-c2ccc3c(c2)CCN3S(C)(=O)=O)cs1	11	x	x	x
CCOC(=O)c1cccc(NC(=O)CSc2nnc(C3CCCCC3)n2C)c1	-17	0	26	-5
CC(C)c1ccc2[nH]c(O)c(N=NC(=O)c3cccc(S(=O)(=O)N4CCCCC4)c3)c2c1	12	x	x	x
CC(=O)C1=C(C)NC(SCc2ccc(C#N)cc2)=C(C#N)C1c1ccco1 (configuration not stated)	36	x	x	x
CCN(CC)S(=O)(=O)c1ccc(-c2nnc(SCC(=O)Nc3ccc(OC)cc3)o2)cc1	64*	12	40	9
Cc1ccc(NC(=O)CCn2c(=O)oc3ccccc32)cc1	x	35	9	-30
CNC(=O)c1ccc(-c2ccc(Cl)c(Cl)c2)s1	-11	x	x	x

Screening data as filed in PubChem BioAssay.
